PPARg SRC-3 ag: PPARgamma agonists recruiting SRC-3 coactivator, primary screen, biochemical; actives 0.26% (n = 200,000); activation, % at 8 µM; Peroxisome proliferator-activated receptor gamma (Homo sapiens), P37231; AID 731, 2007; biochemical PPARgamma/SRC-3 coactivator recruitment assay; in the data active = activation above about 23%;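 note: 0% = DMSO and 100% = reference agonist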
Target sequence (P37231 whole entry, looked up): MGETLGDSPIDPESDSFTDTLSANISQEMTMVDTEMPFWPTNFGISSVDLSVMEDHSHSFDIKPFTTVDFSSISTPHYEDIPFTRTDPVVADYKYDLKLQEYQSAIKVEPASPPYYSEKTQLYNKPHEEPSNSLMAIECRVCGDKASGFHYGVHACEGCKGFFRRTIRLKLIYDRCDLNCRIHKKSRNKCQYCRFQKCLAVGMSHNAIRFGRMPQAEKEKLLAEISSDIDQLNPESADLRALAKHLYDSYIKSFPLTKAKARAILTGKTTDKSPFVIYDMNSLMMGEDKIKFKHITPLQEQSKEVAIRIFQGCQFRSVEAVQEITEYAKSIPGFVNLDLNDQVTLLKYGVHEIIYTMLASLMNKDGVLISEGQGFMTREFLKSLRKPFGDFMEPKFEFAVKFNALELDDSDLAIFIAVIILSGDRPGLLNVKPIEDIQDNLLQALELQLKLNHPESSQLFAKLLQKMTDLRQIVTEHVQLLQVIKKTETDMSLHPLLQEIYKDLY
SRC3 TRFRET art: TR-FRET detection interference compounds, artefact control for PPARgamma SRC-3 recruitment agonists, biochemical, TR-FRET ratio. TR-FRET artefact counter-screen, PPARgamma/SRC-3 format; active compounds read high. TR-FRET ratio at 8 µM. actives 0.39% (n = 99,000). AID 1048, 2008
SRC2 TRFRET art: TR-FRET signal artefacts, primary screen, artefact control for PPARgamma SRC-2 agonist project, biochemical | actives 0.4% (n = 200,000) | TR-FRET artefact counter-screen; active compounds read high | TR-FRET ratio at 8 µM
PPARg SRC1 recr: PPARgamma agonists recruiting SRC-1 coactivator, primary screen, biochemical | PPARgamma-SRC-1 coactivator recruitment biochemical assay | activation, % at 8 µM | actives 0.41% (n = 200,000); in the data active = activation above about 19%;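 note: 0% = DMSO and 100% = reference agonist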
PPARg SRC2 recr: agonists of PPARg-SRC-2 recruitment, primary screen, biochemical, HTS | PPARgamma LBD-SRC-2 recruitment | activation, % at 8 µM | actives 0.34% (n = 200,000); in the data active = activation above about 22%;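 note: 0% = vehicle and 100% = reference agonist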
SRC1 TRFRET art: TR-FRET detection interference compounds, primary screen, artefact control for PPARgamma SRC-1 recruitment agonists, biochemical, TR-FRET emission ratio | TR-FRET detection artefact counter-screen; active compounds read high | TR-FRET ratio at 8 µM | actives 0.34% (n = 99,000); in the data active = TR-FRET ratio above about 2300
PPARg SRC2 conf: agonists of PPARgamma SRC-2 coactivator recruitment, confirmation, biochemical, HTS | shares compounds with PPARg SRC-3 ag | actives 52% (n = 790) | biochemical SRC-2 recruitment by PPARgamma | activation, % at 8 µM; in the data active = activation above about 22%;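 note: 0% = vehicle alone and 100% = reference agonist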
PPARg SRC1 ag: PPARgamma agonists recruiting SRC-1 coactivator, confirmation, biochemical. AID 1300, 2008. shares compounds with PPARg SRC-3 ag. activation, % at 8 µM. actives 43% (n = 790). PPARgamma–SRC-1 coactivator recruitment biochemical assay; in the data active = activation above about 20%;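 note: 0% = vehicle wells and 100% = reference agonist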
PPARg SRC3 conf: PPARgamma-driven SRC-3 coactivator recruitment agonists, confirmation, biochemical; shares compounds with PPARg SRC-3 ag; biochemical PPARgamma-SRC-3 coactivator recruitment, agonist mode; activation, % at 8 µM; actives 29% (n = 790); AID 1301, 2008; in the data active = activation above about 24%;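 note: 0% = vehicle wells and 100% = reference agonist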
Active calls of the source: *; x = no result given. Compounds with a hit are over-represented: about 0.9% of the library has one in this group of screens. Cut-off read from the data, not from the text of the source, unless noted: active = TR-FRET ratio above about 2000; inactive = the rest.

SMILES | PPARg SRC-3 ag | SRC3 TRFRET art | SRC2 TRFRET art | PPARg SRC1 recr | PPARg SRC2 recr | SRC1 TRFRET art | PPARg SRC2 conf | PPARg SRC1 ag | PPARg SRC3 conf
COc1ccc(C(=O)Nc2nc3ccc4nc(C)sc4c3s2)cc1 | 56.4* | x | 1790 | 66.8* | 14.1 | x | 44.6* | 28.8* | 27.2*
Cc1cccc(C)c1NC(=O)NC1CC2CCC(C1)N2Cc1cccs1 (stereo unspecified) | 3.3 | x | 1704 | 5.8 | 0.1 | x | x | x | x
C=CCOc1ccc(C2C(C(=O)c3ccco3)=C(O)C(=O)N2c2nnc(C)s2)cc1 (stereo unspecified) | 14.4 | 1863 | 2019* | 14.3 | 25.0* | 2094 | 25.8* | 24.0* | 16.2
O=C(NCCC1=CCCCC1)Nc1ccc2nsnc2c1 | 11.9 | 1916 | 1887 | 27.6* | 26.7* | 2164 | 15.7 | 13.4 | 10.4
Cc1nc2ccc3nc(NC(=O)c4ccc5c(c4)OCCO5)sc3c2s1 | 156.8* | x | 2067* | 116.6* | 17.1 | x | 92.0* | 70.8* | 58.1*
Cc1cccc([N+](=O)[O-])c1NC(=O)CN(Cc1ccccc1)Cc1ccccc1 | 0.9 | 1649 | 1561 | -5.1 | -5.8 | 1796 | x | x | x
O=C(Oc1ccc(Cl)c2cccnc12)N1CCCCC1 | -2.6 | 1816 | 1472 | 1.6 | 3.2 | 1483 | x | x | x
COC(=O)c1c(C)[nH]c(C(=O)C(C)Sc2nnc(-c3cc(OC)c(OC)c(OC)c3)o2)c1C (stereo unspecified) | 12.6 | x | 1724 | 27.0* | 3.6 | x | 24.4* | 25.4* | 17.3
Cc1cc(-c2ccc(Cl)cc2)c(C#N)c(N)n1 | 18.6 | x | 1825 | 18.9* | 12.2 | x | 3.1 | 0.8 | 0.2
Cc1nnc(NC(=O)c2cccc(S(=O)(=O)N3CCc4ccccc43)c2)s1 | 11.0 | x | 1519 | 7.5 | 9.2 | x | x | x | x
O=C(CSc1nc2ccccc2o1)Nc1nc2ccccc2s1 | 8.2 | x | 1507 | 1.5 | 7.0 | x | x | x | x
COCCCNC(=S)NCCCNc1nc2cc3c(cc2cc1C#N)OCO3 | -5.8 | x | 1457 | -2.9 | 7.1 | x | x | x | x
CCOC(=O)C1=C(C)OC(N)=C(C#N)C1c1cc(C)sc1C (stereo unspecified) | -5.7 | x | 1603 | -5.5 | 4.3 | x | x | x | x
Cc1ccc(CNC(=O)c2ccc(N(C)C)cc2)cc1 | 5.5 | 1759 | 1687 | 1.0 | 4.5 | 1935 | x | x | x
CCN(CC)S(=O)(=O)c1cccc(NC(=O)COC(=O)c2n[nH]c(=O)c3ccccc23)c1 | 6.0 | 1541 | 1961 | 21.8* | 7.6 | 1936 | x | x | x
O=c1[nH]c2ccc(Cl)cc2c(-c2ccccc2)c1SC(=S)N1CCCCC1 | 15.7 | x | 1624 | 1.5 | 22.9* | x | 3.8 | 1.3 | 0.1
COc1cc(NC(=O)C2CCCN(S(=O)(=O)c3ccc4c(c3)oc(=O)n4C)C2)cc(OC)c1 (stereo unspecified) | 7.2 | x | 1712 | -0.8 | -1.5 | x | x | x | x
Oc1ccc(Cl)cc1CNc1ccc(Br)cn1 | 3.8 | x | 1491 | 23.4* | 9.9 | x | 0.9 | 9.0 | 6.3
Cc1cccc(CN2CCN(CC(=O)NCCCN3CCN(c4ccc(F)cc4)CC3)C2=O)c1 | 4.6 | x | 1486 | 1.5 | 15.3 | x | x | x | x
O=C(Sc1nnc(-c2ccccc2)o1)N1c2ccccc2Sc2ccccc21 | 25.2 | x | 1691 | 16.5 | 31.1* | x | 48.4* | 33.6* | 32.8*
O=C(CSc1ncnc2c1oc1ccccc12)Nc1cccc(C(F)(F)F)c1 | 29.0* | x | 2069* | 20.8* | 35.3* | x | 30.2* | 20.2* | 17.9
COc1ccc2nc(SCC(=O)N3CCCCC3)c(C#N)cc2c1 | 3.5 | 1673 | 1479 | 3.9 | -2.8 | 1902 | x | x | x
COc1cc(CC(=O)OCC(=O)Nc2ccc(N3CCOCC3)cc2)cc(OC)c1OC | -2.1 | 1607 | 1613 | 3.4 | -1.8 | 1405 | x | x | x
CSc1c(SCc2ccccc2)cnn(-c2ccccc2)c1=O | 18.4 | 2060* | 1914 | 24.5* | 27.3* | 2714* | 49.9* | 35.7* | 32.6*
N#Cc1c(N)nc(SCC(=O)C23CC4CC(CC(C4)C2)C3)c(C#N)c1-c1ccc(Cl)cc1 | 4.2 | x | 1336 | 98.8* | 2.4 | x | x | x | x
SMILES | PPARg SRC-3 ag | SRC3 TRFRET art | SRC2 TRFRET art | PPARg SRC1 recr | PPARg SRC2 recr | SRC1 TRFRET art | PPARg SRC2 conf | PPARg SRC1 ag | PPARg SRC3 conf
CS(=O)(=O)Nc1ccc(-c2n[nH]c(=S)n2-c2ccccc2)cc1 | 11.1 | x | 1649 | 19.1* | 13.7 | x | 19.2 | 12.9 | 12.4
Cn1c(=O)cc(SCC(=O)N2CCOCC2)c2ccc(Cl)cc21 | 82.6* | x | 2895* | 61.1* | 62.1* | x | 28.6* | 17.8 | 19.8
CSc1nsc(SCC(=O)Nc2cccc(C(C)=O)c2)n1 | 7.2 | x | 1788 | 6.6 | -3.4 | x | x | x | x
CCNC(=O)C/C(C)=N/NC(=O)C(=O)Nc1ccc(CC)cc1 | 4.0 | 1791 | 1912 | 8.7 | 4.7 | 1990 | x | x | x
CN(CCCNC(=O)CSc1cc(=O)n(C)c2ccc(Cl)cc12)Cc1ccccc1 | 46.4* | 3068* | 2374* | 50.6* | 57.6* | 3259* | 39.6* | 24.2* | 23.9
Cn1c(/C=C/c2cccc([N+](=O)[O-])c2)nc2ccccc2c1=O | 0.1 | 1564 | 1558 | 5.5 | -1.5 | 1662 | x | x | x
O=C(O)COc1ccc2nsnc2c1Cl | 50.4* | x | 2267* | 38.1* | 36.8* | x | 46.1* | 41.6* | 27.2*
CCOC(=O)c1c(C)[nH]c(C(=O)COC(=O)CNC(=O)C2CCCCC2)c1C | 28.8* | x | 1519 | 6.9 | 2.4 | x | x | x | x
COc1ccc(C2OCC3(CO2)SC(N)=NC3=O)cc1 (stereo unspecified) | 3.3 | x | 1454 | -3.6 | 4.5 | x | x | x | x
COC(=O)CCNc1n[nH]c(=O)[nH]c1=O | 6.5 | 1714 | 1554 | -1.0 | 7.6 | 1933 | x | x | x
Cn1c2ccccc2c2cc(C(=O)O)ccc21 | -0.6 | x | 1489 | -2.4 | 3.6 | x | x | x | x
O=C(c1ccc(Cn2c(=S)[nH]c3ccc(N4CCOCC4)cc3c2=O)cc1)N1CCN(c2ccc(F)cc2)CC1 | 14.2 | 3426* | 2803* | 20.2 | 17.3 | 3474* | x | x | x
O=C(Nc1nc2c(s1)COc1ccccc1-2)c1cccs1 | 15.1 | x | 2118* | 18.6 | 27.0* | x | 41.4* | 31.5* | 28.0*
COc1ccc(N(CN2C(=O)C3CC=CCC3C2=O)C(=O)c2ccco2)cc1 (stereo unspecified) | 12.1 | x | 1738 | 18.7* | 4.9 | x | 5.3 | 2.6 | 2.2
c1ccc(Cc2nnc(Sc3ccccc3)c3ccccc23)cc1 | 113.2* | x | 4254* | 64.7* | 117.4* | x | 77.4* | 52.4* | 53.4*
CCCCCn1c(CN2CCN(C)CC2)nc2c1c(=O)n(C)c(=O)n2C | 26.2* | x | 1775 | 5.2 | 11.4 | x | 2.5 | 3.2 | 0.9

Compound activity: PubChem, The Scripps Research Institute Molecular Screening Center
